Measured values: the supplement of paper PMC8728848
Shown is part of a subset that was picked to be rich in the strongest signals.

Tests used:
Assay in all cases: glycan array binding signal (z-score within array); higher = stronger binding
Details in all cases: glycan notation: IUPAC condensed, linker removed
[1] = target: Fuc(a1-2)Gal(b1-3)GlcNAc(b1-3)[Fuc(a1-2)Gal(b1-3)GlcNAc(b1-6)]GalNAc
Method in brief: (§1)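 Glycan array data were curated from 3228 arrays in the Consortium for Functional Glycomics database and kept only where the protein sequence was available. Glycan names were converted to IUPAC-condensed notation, and columns mapping to the same glycan were averaged. The binding signal is a within-array Z-score, averaged across arrays of the same protein sequence at different concentrations or buffers and across linkers. Negative Z-scores can be read as non-binding.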

[2] = target: Fuc(a1-2)Gal(b1-4)[Fuc(a1-3)]GlcNAc(b1-3)Gal(b1-4)[Fuc(a1-3)]GlcNAc
Method in brief: as §1

[3] = target: Fuc(a1-2)[Gal(a1-3)]Gal(b1-3)GlcNAc
Method in brief: as §1

[4] = target: Fuc(a1-2)[Gal(a1-3)]Gal(b1-4)GlcNAc(b1-3)GalNAc
Method in brief: as §1

Gal(a1-3)Gal(b1-4)Glc = target: Gal(a1-3)Gal(b1-4)Glc
Method in brief: as §1

[5] = target: Gal(a1-3)Gal(b1-4)GlcNAc(b1-2)Man(a1-3)[Gal(a1-3)Gal(b1-4)GlcNAc(b1-2)Man(a1-6)]Man(b1-4)GlcNAc(b1-4)GlcNAc
Method in brief: as §1

[6] = target: Gal(a1-4)Gal(b1-3)GlcNAc(b1-2)Man(a1-3)[Gal(a1-4)Gal(b1-3)GlcNAc(b1-2)Man(a1-6)]Man(b1-4)GlcNAc(b1-4)GlcNAc
Method in brief: as §1

Gal(b1-2)Gal = target: Gal(b1-2)Gal
Method in brief: as §1

[7] = target: Gal(b1-3)GalNAc(a1-3)[Fuc(a1-2)]Gal(b1-4)Glc
Method in brief: as §1

[8] = target: Gal(b1-3)GalNAc(b1-3)Gal(a1-4)Gal(b1-4)Glc
Method in brief: as §1

[9] = target: Gal(b1-3)GalNAc(b1-4)Gal(b1-4)Glc
Method in brief: as §1

[10] = target: Gal(b1-3)GlcNAc(b1-3)Gal(b1-3)GlcNAc
Method in brief: as §1

Gal(b1-3)GlcNAc6S = target: Gal(b1-3)GlcNAc6S
Method in brief: as §1

[11] = target: Gal(b1-3)[Fuc(a1-4)]GlcNAc(b1-2)Man(a1-3)[Gal(b1-3)[Fuc(a1-4)]GlcNAc(b1-2)Man(a1-6)]Man(b1-4)GlcNAc(b1-4)[Fuc(a1-6)]GlcNAc
Method in brief: as §1

[12] = target: Gal(b1-4)GlcNAc(b1-2)Man(a1-6)[GlcNAc(b1-2)Man(a1-3)]Man(b1-4)GlcNAc(b1-4)GlcNAc
Method in brief: as §1

[13] = target: Gal(b1-4)GlcNAc(b1-2)[Gal(b1-4)GlcNAc(b1-4)]Man(a1-3)[GlcNAc(b1-4)][Gal(b1-4)GlcNAc(b1-2)Man(a1-6)]Man(b1-4)GlcNAc(b1-4)GlcNAc
Method in brief: as §1

[14] = target: Gal(b1-4)GlcNAc(b1-3)Gal(b1-4)GlcNAc(b1-2)Man(a1-3)[Gal(b1-4)GlcNAc(b1-3)Gal(b1-4)GlcNAc(b1-2)Man(a1-6)]Man(b1-4)GlcNAc(b1-4)GlcNAc
Method in brief: as §1

[15] = target: Gal(b1-4)GlcNAc(b1-3)Gal(b1-4)GlcNAc(b1-3)Gal(b1-4)GlcNAc(b1-2)Man(a1-3)[Gal(b1-4)GlcNAc(b1-3)Gal(b1-4)GlcNAc(b1-3)Gal(b1-4)GlcNAc(b1-2)Man(a1-6)]Man(b1-4)GlcNAc(b1-4)[Fuc(a1-6)]GlcNAc
Method in brief: as §1

[16] = target: Gal(b1-4)GlcNAc(b1-3)Gal(b1-4)GlcNAc(b1-3)Gal(b1-4)GlcNAc(b1-3)Gal(b1-4)GlcNAc(b1-2)Man(a1-3)[Gal(b1-4)GlcNAc(b1-3)Gal(b1-4)GlcNAc(b1-3)Gal(b1-4)GlcNAc(b1-3)Gal(b1-4)GlcNAc(b1-2)Man(a1-6)]Man(b1-4)GlcNAc(b1-4)GlcNAc
Method in brief: as §1

[17] = target: Gal(b1-4)GlcNAc(b1-3)Gal(b1-4)GlcNAc(b1-3)Gal(b1-4)GlcNAc(b1-3)Gal(b1-4)GlcNAc(b1-2)Man(a1-3)[Gal(b1-4)GlcNAc(b1-3)Gal(b1-4)GlcNAc(b1-3)Gal(b1-4)GlcNAc(b1-3)Gal(b1-4)GlcNAc(b1-2)Man(a1-6)]Man(b1-4)GlcNAc(b1-4)[Fuc(a1-6)]GlcNAc
Method in brief: as §1

[18] = target: Gal(b1-4)GlcNAc(b1-3)Gal(b1-4)GlcNAc(b1-3)Gal(b1-4)GlcNAc(b1-3)Gal(b1-4)GlcNAc(b1-2)[Gal(b1-4)GlcNAc(b1-3)Gal(b1-4)GlcNAc(b1-3)Gal(b1-4)GlcNAc(b1-3)Gal(b1-4)GlcNAc(b1-6)]Man(a1-6)[Gal(b1-4)GlcNAc(b1-3)Gal(b1-4)GlcNAc(b1-3)Gal(b1-4)GlcNAc(b1-3)Gal(b1-4)GlcNAc(b1-2)Man(a1-3)]Man(b1-4)GlcNAc(b1-4)[Fuc(a1-6)]GlcNAc
Method in brief: as §1

[19] = target: Gal(b1-4)GlcNAc(b1-3)Gal(b1-4)GlcNAc(b1-3)Gal(b1-4)GlcNAc(b1-3)Gal(b1-4)GlcNAc(b1-3)Gal(b1-4)GlcNAc(b1-2)Man(a1-3)[Gal(b1-4)GlcNAc(b1-3)Gal(b1-4)GlcNAc(b1-3)Gal(b1-4)GlcNAc(b1-3)Gal(b1-4)GlcNAc(b1-3)Gal(b1-4)GlcNAc(b1-2)Man(a1-6)]Man(b1-4)GlcNAc(b1-4)GlcNAc
Method in brief: as §1

[20] = target: Gal(b1-4)GlcNAc(b1-3)Gal(b1-4)GlcNAc(b1-3)Gal(b1-4)GlcNAc(b1-3)Gal(b1-4)GlcNAc(b1-3)Gal(b1-4)GlcNAc(b1-2)Man(a1-3)[Gal(b1-4)GlcNAc(b1-3)Gal(b1-4)GlcNAc(b1-3)Gal(b1-4)GlcNAc(b1-3)Gal(b1-4)GlcNAc(b1-3)Gal(b1-4)GlcNAc(b1-2)Man(a1-6)]Man(b1-4)GlcNAc(b1-4)[Fuc(a1-6)]GlcNAc
Method in brief: as §1

[21] = target: Gal(b1-4)GlcNAc(b1-3)Gal(b1-4)GlcNAc(b1-3)Gal(b1-4)GlcNAc(b1-3)Gal(b1-4)GlcNAc(b1-3)Gal(b1-4)GlcNAc(b1-2)[Gal(b1-4)GlcNAc(b1-3)Gal(b1-4)GlcNAc(b1-3)Gal(b1-4)GlcNAc(b1-3)Gal(b1-4)GlcNAc(b1-3)Gal(b1-4)GlcNAc(b1-6)]Man(a1-6)[Gal(b1-4)GlcNAc(b1-3)Gal(b1-4)GlcNAc(b1-3)Gal(b1-4)GlcNAc(b1-3)Gal(b1-4)GlcNAc(b1-3)Gal(b1-4)GlcNAc(b1-2)Man(a1-3)]Man(b1-4)GlcNAc(b1-4)[Fuc(a1-6)]GlcNAc
Method in brief: as §1

[22] = target: Gal(b1-4)GlcNAc(b1-3)Gal(b1-4)GlcNAc(b1-3)Gal(b1-4)GlcNAc(b1-3)Gal(b1-4)GlcNAc(b1-3)Gal(b1-4)GlcNAc(b1-3)Gal(b1-4)GlcNAc(b1-2)Man(a1-3)[Gal(b1-4)GlcNAc(b1-3)Gal(b1-4)GlcNAc(b1-3)Gal(b1-4)GlcNAc(b1-3)Gal(b1-4)GlcNAc(b1-3)Gal(b1-4)GlcNAc(b1-3)Gal(b1-4)GlcNAc(b1-2)Man(a1-6)]Man(b1-4)GlcNAc(b1-4)GlcNAc
Method in brief: as §1

[23] = target: Gal3S(b1-4)[Fuc(a1-3)]Glc6S
Method in brief: as §1

Gal4S6S(b1-4)GlcNAc = target: Gal4S6S(b1-4)GlcNAc
Method in brief: as §1

Gal6S(b1-3)GlcNAc = target: Gal6S(b1-3)GlcNAc
Method in brief: as §1

[24] = target: GalNAc(b1-3)Gal(a1-6)Gal(b1-4)Glc
Method in brief: as §1

GalNAc(b1-3)GlcNAc = target: GalNAc(b1-3)GlcNAc
Method in brief: as §1

B1: Epa9 (Candida glabrata), CAGL0A01386g (protein)
chain: MGSSHHHHHHSSGLVPRGSHMDITPFAHYPRPEGCSSPPNAVSVGLHMDLYNYPYLYVKNPRTGFTNDTDSDADGETDGDSAGGIEGRAGQCWNPEYQDPNFPRYGYKKYGSFGSSDHVNGKISWDHNEFKEGCKPIMARLPTAYNYPAKITFSNFTMVLSGYFKPKSTGLYKFEIHADDFILFNFGSKNAFECCNREESIDNFGPYVAYAMWPNEADQELEVYLFEDSYYPIRLFYNNRDYHSKFMVGFYPPNTEEITYDFDGYLYMLDDTGNECKDSIRYKTVCDD
glycan array binding signal (z-score) [1]: -0.296
glycan array binding signal (z-score) [2]: -0.521
glycan array binding signal (z-score) [3]: -0.32
glycan array binding signal (z-score) [4]: -0.304
glycan array binding signal (z-score) (Gal(a1-3)Gal(b1-4)Glc): 0.746
glycan array binding signal (z-score) [5]: 4.07
glycan array binding signal (z-score) [6]: 4.05
glycan array binding signal (z-score) (Gal(b1-2)Gal): 0.38
glycan array binding signal (z-score) [7]: 1.58
glycan array binding signal (z-score) [8]: 1.98
glycan array binding signal (z-score) [9]: 4.13
glycan array binding signal (z-score) [10]: -0.11
glycan array binding signal (z-score) (Gal(b1-3)GlcNAc6S): -0.028
glycan array binding signal (z-score) [11]: -0.377
glycan array binding signal (z-score) [12]: 0.1
glycan array binding signal (z-score) [13]: 1.34
glycan array binding signal (z-score) [14]: 1.3
glycan array binding signal (z-score) [15]: 3.45
glycan array binding signal (z-score) [16]: 4.82
glycan array binding signal (z-score) [17]: 4.74
glycan array binding signal (z-score) [18]: 5.31
glycan array binding signal (z-score) [19]: 5.73
glycan array binding signal (z-score) [20]: 5.38
glycan array binding signal (z-score) [21]: 6.29
glycan array binding signal (z-score) [22]: 4.6
glycan array binding signal (z-score) [23]: -0.318
glycan array binding signal (z-score) (Gal4S6S(b1-4)GlcNAc): -0.491
glycan array binding signal (z-score) (Gal6S(b1-3)GlcNAc): -0.361
glycan array binding signal (z-score) [24]: -0.468
glycan array binding signal (z-score) (GalNAc(b1-3)GlcNAc): -0.486
